Shown are actives, neighbours in structure and some others; about 5.4% of the full set was active somewhere.
aDG glyco up – increases alpha dystroglycan glycosylation | Pro5-aDG cells, alpha-DG glycosylation AlphaScreen (IIH6); 0% Pro5, 100% B10-LARGE cell signal | hit rate 0.22% among 360,000 | activation, % at 10 µM;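 active = activation of at least 8% versus controls, or a plate z-score of at least 8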;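 also: Pro5 are CHO cells carrying HIG-tagged alpha-DG that lacks glycosylation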
APOBEC3G inh – blocks human APOBEC3G single-stranded DNA deamination. AID 493012. inhibition, % at 20 µM. recombinant A3G, ssDNA deamination FAM/TAMRA fluorescence. hit rate 0.28% among 330,000;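 active = inhibition of at least 40% at 20 µM, with no more than 30% in the related APOBEC3A deaminase screen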;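 also: plate controls were DMSO wells with A3G for no effect and wells lacking A3G enzyme for full effect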
Target sequence (Q9HC16 whole entry, looked up): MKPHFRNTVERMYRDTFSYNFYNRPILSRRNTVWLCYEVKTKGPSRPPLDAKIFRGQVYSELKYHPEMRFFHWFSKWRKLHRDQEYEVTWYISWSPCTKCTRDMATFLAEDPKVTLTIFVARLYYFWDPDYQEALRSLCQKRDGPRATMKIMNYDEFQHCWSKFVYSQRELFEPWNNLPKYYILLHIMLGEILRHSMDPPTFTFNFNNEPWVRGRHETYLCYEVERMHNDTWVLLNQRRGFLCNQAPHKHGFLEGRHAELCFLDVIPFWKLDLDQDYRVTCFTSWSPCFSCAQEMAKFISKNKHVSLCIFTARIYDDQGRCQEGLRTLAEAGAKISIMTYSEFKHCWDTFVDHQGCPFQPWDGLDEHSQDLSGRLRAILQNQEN
ALR H2O2 inh – human ALR oxidase inhibition via reduced H2O2 | P55789 | inhibition, % (concentration not given with the values) | purified ALR, DTT oxidation, H2O2 HRP-luminol luminescence | hit rate 3.8% among 290,000;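 active = mean replicate inhibition above about 79%, with every replicate also reaching it, limit read from the data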
PHOSPHO1 inh – PHOSPHO1 (human) inhibition | Q8TCT1 | recombinant PHOSPHO1, absorbance phosphatase assay | inhibition, % at 13.3 µM | hit rate 1.1% among 290,000 | AID 1565; in the data active = inhibition above about 60%
rCAG RNA binder – r(CAG) repeat RNA binding; inhibition, % at 3 µM; TO-PRO-1 dye displacement fluorescence; hit rate 1.3% among 370,000;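 active = inhibition above the plate cutoff, the mean of all test compounds on that plate plus 3 SD, cut at about 35% in these data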;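 also: 0% = DMSO alone and 100% = 100 µM mitoxantrone as full dye displacement; higher means more dye released from RNA so lower well fluorescence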
A3A deaminase – inhibitors of human APOBEC3A DNA deaminase; P31941; AID 493011; inhibition, % at 20 µM; hit rate 0.41% among 330,000; recombinant A3A, FAM/TAMRA ssDNA deamination fluorescence;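 active = at least 40% inhibition at 20 µM here, with at most 30% in a related deaminase screen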;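 also: plate controls were A3A with DMSO for no effect and wells lacking A3A enzyme for full effect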
Target sequence (P31941 whole entry, looked up): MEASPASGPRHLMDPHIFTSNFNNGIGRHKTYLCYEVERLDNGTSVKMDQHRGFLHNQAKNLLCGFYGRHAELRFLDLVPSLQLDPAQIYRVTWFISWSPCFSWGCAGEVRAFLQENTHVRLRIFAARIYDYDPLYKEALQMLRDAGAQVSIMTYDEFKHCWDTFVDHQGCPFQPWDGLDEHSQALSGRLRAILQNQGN
* = called active by the depositor; ? = inconclusive; . = not tested or not shown.

SMILES	aDG glyco up	APOBEC3G inh	ALR H2O2 inh	PHOSPHO1 inh	rCAG RNA binder	A3A deaminase
CCOC(=O)[C@@]12CCCC3=C1N(CCC3)C(=O)[C@H]2CC(=O)NCc1ccc(OC)c(OC)c1	.	.	.	.	-1	.
CCCCNC(=O)C1(C(=O)c2ccc(OC)cc2)CC(c2ccccn2)=NO1 (configuration not stated)	.	.	.	.	3	.
Cc1ccc(C)c(NC(=O)C2CC(O)CN2C(=O)OCc2ccccc2)c1 (configuration not stated)	0	-6	-9	7	-7	-2
COCCCNC(=O)C[C@H]1C[C@@]2(C(=O)OC)C(=C[C@H](C(C)(C)C)O[C@@H]2C)N(Cc2cccc3ccccc23)C1=O	.	.	.	.	0	.
CCCCn1c(SCC(=O)Nc2cccc(OC)c2)nc2ccc(N3CCOCC3)cc2c1=O	0	6	99*	-7	16	7
CCN(CCCNC(=O)CCNC(=O)Cn1cnc2ccccc2c1=O)c1ccccc1	0	-2	99*	28	0	-3
N#Cc1ccccc1Sc1ccccc1N	0	-6	3	28	.	-2
COc1ccc(NC(=O)C2Cc3c(-c4cccc(F)c4)ccnc3O2)cc1OC (configuration not stated)	1	.	.	.	1	.
Cc1ccc(NN2C(=O)C=C(c3ccccc3)C2=O)cc1	-1	0	.	61*	2	-2
COc1ccc(C(=O)Nc2nc(C)c(C)s2)cc1OC	0	-6	99*	16	-3	4
COC(=O)[C@]12C[C@H](CC(=O)N3CCOCC3)C(=O)N(Cc3ccc4c(c3)OCO4)C1=C[C@H](C(C)C)O[C@@H]2C1CC1	.	.	.	.	3	.
Nc1nc2ncccc2cc1C(=O)C1=C(c2ccccc2)Cc2ccccc21	.	.	.	.	6	.
O=C(CSc1ncnc2ccccc12)NCCc1ccccc1	0	-2	1	40	-7	5
CC(C)(C)c1csc(NC(=O)CSc2nc3ccccc3c(=O)[nH]2)n1	0	-3	94*	3	29	11
Cc1ccc(CNC(=O)OC(C)(C)C)c(/C=C/S(=O)(=O)NC2CCCC2)c1	.	.	.	.	0	.
CC(=O)Nc1ccc(SCCN2CC[C@@H](C(C)(C)C)CCC2=O)cc1	0	-4	99*	.	-2	0
CC1(C(=O)NS(=O)(=O)c2cccs2)CCN1C(=O)C1(c2ccc(Cl)cc2)CCC1 (configuration not stated)	0	.	.	.	28	.
O=C(NNc1c(F)c(F)cc(F)c1F)c1ccc(Cl)nc1	0	12	96*	14	-3	3
CCCc1c(O)nc(SCC(=O)N2CCCCC2)[nH]c1=O	0	6	88*	-18	-2	-6
COc1ccc(-c2nc3cnccn3c2Nc2ccc(C)cc2)cc1	0	0	86*	10	4	0
COc1ccccc1-c1sc2ccccc2c1-c1cnc(N2CCOCC2)nc1	4	.	.	.	5	.
COc1ccc(C2CC(=O)C(c3ccc(F)cc3)=CN2Cc2ccccc2)cc1 (configuration not stated)	.	.	.	.	1	.
COC(=O)c1cccc(OCC(C)CN2CCC(C(O)(c3ccccc3)c3ccccc3)CC2)c1 (configuration not stated)	.	.	.	.	3	.
O=C(CNCCc1ccc(Cl)cc1Cl)NCc1ccco1	0	-5	0	63*	-5	-1
COc1cccc(NC(=O)C2CCCN2C(=O)Nc2cccc3c2OCO3)c1 (configuration not stated)	.	.	.	.	5	.
SMILES	aDG glyco up	APOBEC3G inh	ALR H2O2 inh	PHOSPHO1 inh	rCAG RNA binder	A3A deaminase
COC(=O)CC(=O)CSc1nc2c(cc1C#N)CCC2	0	-3	0	-59	3	-2
COc1cccc(CNc2ccc3[nH]c(=O)[nH]c3c2)c1OCc1ccccc1F	0	0	99*	39	1	2
CC(=O)N1C[C@@H](CO)[C@@H]2C[C@H]1c1ccccc1N2C	.	.	.	.	0	.
Cc1ccc(N2C(=O)CC(Sc3ncn[nH]3)C2=O)cc1C (configuration not stated)	0	36	8	105*	-2	-3
COc1ccc(C/C(C)=N/NC(=S)Nc2ccccc2)cc1	0	-1	82*	-12	-4	0
Nc1ccc(-c2cc(N)n(-c3ccccc3)n2)cc1	0	-6	93*	-8	10	-4
CCn1cc(Br)c(C(=O)Nc2cccc(SC)c2)n1	0	3	99*	-32	-1	3
COc1ccc([C@H]2C[C@@H](O)[C@H](n3cc(C4CC4)nn3)CN2Cc2cccs2)cc1	0	.	.	.	3	.
O=C(Nc1nnc([C@H]2C[C@H](O)[C@@H](CO)O2)s1)c1cccc(Oc2ccccc2)c1	0	.	.	.	6	.
COc1cc(/C=N/NC(=O)CC(=O)NC2CCCCC2)ccc1O	0	-9	99*	46	1	-6
CCn1c(COc2ccc(Cl)cc2)nnc1SCC(=O)Nc1ccc(Oc2ccccc2)cc1	.	.	.	.	6	.
CC(C)NC(=O)c1sc2nc3c(c(-c4cccs4)c2c1N)CN(C)CC3	1	0	-59	63*	12	-2
Cc1ccc(-c2cc(C(=O)NN=Cc3cccc(Oc4ccccc4)c3)[nH]n2)cc1C	.	.	.	.	15	.
CCCN1C=CC(=CC=C(C#N)C#N)C=C1	0	-6	99*	25	-15	-1
COc1ccc(-c2nc(CSCC(=O)N3CCc4ccccc4C3)c(C)o2)cc1OC	0	-5	98*	0	6	-4
CCOC(=O)[C@]12CCCC3=C1N(CCC3)C(=O)[C@@H](CC(=O)N1CCCCC1)C2	.	.	.	.	-1	.
CCn1c(SCc2nc3ccccc3[nH]2)nnc1-c1ccc(OC)cc1	0	-8	-16	78*	-3	0
O=[N+]([O-])c1ccc(CSC2=NCCN2)cc1	0	1	99*	14	1	-2
Cc1ccc(-c2csc(/C(C#N)=C(\O)CCl)n2)cc1	0	.	.	1	35*	.
CCN1CCCc2cc(CN(CCN3CCOCC3)C(=S)Nc3cccc(C)c3)ccc21	0	-7	95*	-20	3	-1
Cc1ccccc1OCC(=O)OCC(=O)N1CCc2ccccc21	0	-8	.	.	-11	-1
CCCCCCCCN1C(=O)[C@@H](CC(=O)NCCC(C)C)C[C@@]2(C(=O)OC)C1=C[C@H](C(C)C)O[C@@H]2C1CC1	.	.	.	.	9	.
COc1ccccc1/C=C/C=N/n1c(-c2cc(C)[nH]n2)n[nH]c1=S	0	36	?	62*	10	0
COC(=O)[C@]12C[C@H](CC(=O)NCCc3ccccc3OC)C(=O)N(Cc3ccco3)C1=C[C@H](C(C)(C)C)O[C@@H]2C	.	.	.	.	0	.
Cc1cc(N(CCO)CCO)ccc1N=Nc1cc(F)ccc1F	0	6	99*	8	2	10
CCOC(=O)CC(=O)CSc1nc2c(cc1C#N)CCCCCC2	0	-6	-13	76*	5	-3
CCCOc1ccc(/C=C/c2[nH]c(=O)[nH]c(=O)c2[N+](=O)[O-])cc1OCC	0	5	12	20	-3	1
COc1cccc(NC(=S)N(Cc2ccc(C(=O)O)cc2)Cc2ccc(OC)c(OC)c2)c1	0	-10	.	-22	12	-5

Bioassay records as filed in PubChem.
